# Pf growth 96h: inhibits malaria parasite growth, 96 h; P. falciparum luciferase reporter growth, 96 h; Potency, µM (doses to about 28.7 µM), for the others: top-dose activity change, negative = inhibition, most hits filed as inhibitors; 6.9% of 320,000 active; AID 504834; also: potency is read from the fitted curve at half-maximal effect; % is scaled to controls: 0 for no effect and ±100 for the full control effect
#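 Infected RBCs, 2% Hct / 0.05% parasitemia final; luciferase-reporter P. falciparum; cpd 96 h, 37 C, 5% CO2; luciferase detection reagent; luminescence.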
# Pf growth 48h: inhibits P. falciparum growth in the first generation, 48 h | P. falciparum luciferase growth in erythrocytes, 48 h | Potency, µM (top dose mostly 28.7 µM), for the others: top-dose activity change, negative = inhibition, actives largely listed as inhibitors | 5.9% of 310,000 active; also: potency is read from the fitted curve at half-maximal effect; % is scaled to controls: 0 for no effect and ±100 for the full control effect
#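 Luminescence readout; reporter = integrated firefly luciferase in P. falciparum. RBC culture at 2% hematocrit, 0.1% parasitemia final, 37 C/5% CO2; decreased signal taken as growth inhibition.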
# NS1 function inh: inhibitors of influenza NS1 protein function. AID 2326. 0.4% of 270,000 active. Potency, µM (highest dose often 46.1 µM), inactives show at the highest dose activity, positive = more growth; calls by dose curve; also: potency is read from the fitted curve at half-maximal effect; actives are rising curves; nearly all actives have a fitted effect of over 50% in size
#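 In this qHTS, NS1 from influenza A is expressed in budding yeast, where it slows growth. Cells are switched from glucose to 2% galactose medium (pH 6.0, -URA), treated with compound, and growth recovery is read at OD600.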
# Shiga toxin inh: Shiga toxin inhibition. Vero cells, Shiga toxin protein synthesis inhibition reporter. inhibition, % at 38.7 µM. 9.2% of 290,000 active; in the data active = inhibition mostly above about 28%, no sharp cut-off; inactive = mostly below about 43%; also: 0% is about no effect
# CHX counter: affects cycloheximide protein synthesis inhibition readout, counter-screen. cell reporter, cycloheximide protein synthesis inhibition counterscreen. AID 2314. max response, %. 12% of 300,000 active; in the data active = max response mostly above about 13%, no sharp cut-off; inactive = mostly below about 14%; also: read at 38.3 µM for the half of the compounds with a filed dose; 0% is about no effect
# SARS PLP yeast: blocks SARS-CoV papain-like protease in a yeast assay; S. cerevisiae expressing SARS-CoV PLpro, growth rescue; Potency, µM (doses to about 32.9 µM), for the others: top-dose activity, positive = growth rescue, hits mostly activators; 0.19% of 330,000 active; calls by dose curve; also: potency is read from the fitted curve at half-maximal effect; 0% is about no effect; nearly all actives have a fitted effect of over 55% in size
# * = called active by the depositor; i = inactive; ? = inconclusive; · = no result shown; [ ] = remark or other dose. In the library only some 21% were active in any assay of this set; here they are far more common. Unless noted, calls follow the shape of the dose curve; as a rule, active = well fitted inhibition curve with a large enough effect; inconclusive = small, poorly fitted or top-dose-only effect, or another doubt; inactive = no such curve, though single readings can be large or run the other way.
SMILES,Pf growth 96h,Pf growth 48h,NS1 function inh,Shiga toxin inh,CHX counter,SARS PLP yeast
Cc1ccc(N2C(=O)CC(C)(C)CC2=O)cc1Cl,-0.2%,?,0.7%,-2.1,-1.2,1.7%
CCOC(=O)N/N=C/C=C/c1ccccc1[N+](=O)[O-],?,0.0%,1.7%,73.4*,21.8*,1.4%
O=C(Nc1ccc(Br)cc1)c1cc2ccccn2n1,340.2%,180.7%,-29.8%,63.6*,44.2*,-6.5%
Cc1ccc(C)c(NC(NC(=O)c2ccccn2)C(Cl)(Cl)Cl)c1 (stereo not given),?,-26.8%,0.4%,2.5,1.1,1.5%
COc1cccc(NC(=O)CSc2nc3ncc(Br)cc3[nH]2)c1,5.9%,24.0%,6.0%,25.9,-2.7,-3.0%
C(=N\NC1=Nc2cccc3cccc1c23)/c1cccnc1,-16.5%,111.9%,·,72.2*,40.0*,-2.6%
Cc1ccc(OCC(=O)N/N=C\c2ccc(C)o2)c([N+](=O)[O-])c1,5.86µM*,0.3%,·,44.2,8.2,-2.2%
COc1ccc(NC(=O)CCC(=O)c2cccs2)cc1S(=O)(=O)Nc1ccccc1Cl,-16.8%,16.3%,?,47.2*,11.9,19.8%
COc1ccc(Cn2nnc(C(=O)Nc3ccc4c(c3)OCCO4)c2N)cc1Br,11.7µM*,-17.5%,11.4%,27.4,16.6*,5.7%
c1ccc(C2=NNC(=NCc3ccc4c(c3)OCO4)SC2)cc1,?,11.5%,10.4%,80.4*,18.0*,28.4%
Cc1ccc(CN2CCN(CC(=O)N3CCc4ccccc4C3)C2=O)cc1,16.5µM*,-5.9%,-0.6%,-28.2,-1.5,8.5%
COc1cccc(C(c2nnnn2Cc2ccco2)N2CCN(c3cccc(C)c3C)CC2)c1OC (stereo not given),7.8%,9.28µM*,12.8%,58.4*,17.4,-7.6%
COc1ccc(-c2nnc(-c3ccc(Br)o3)o2)cc1OC,?,21.4%,-45.9%,35.1,10.8*,-12.4%
Cc1cc(C)cc(OCC(=O)N/N=C/c2ccccn2)c1,4.6%,-2.6%,1.1%,-7.4,11.0,-2.2%
COC(=O)c1c(NC(=O)C2CCCCC2)sc2c1CC(C)(C)NC2(C)C,86.2%,15.5%,-9.2%,-4.5,-2.6,-2.0%
COc1ccc(C(=O)CNc2ccc3ccccc3c2)cc1,7.4%,-3.7%,5.6%,79.3*,30.9*,-0.7%
O=C(Nc1ccccc1F)c1ccc(CN2CCc3ccccc3C2)cc1,-3.3%,4.9%,-13.6%,27.0,19.6*,-6.9%
O=C(CSc1ccc(-c2cccs2)nn1)Nc1ccccc1,0.7%,10.0%,·,49.1,13.9,1.5%
O=C(CSCc1cccc(Br)c1)N1CCOCC1,18.9%,59.9%,-4.9%,64.1,16.0,23.7%
CCN(CC)S(=O)(=O)c1ccc(=O)[nH]c1,14.9%,16.9%,·,14.1,4.8,-3.9%
C(=N\c1nc2ccccc2[nH]1)/c1cccs1,10.4µM*,28.9%,-3.3%,27.0,4.4,0.3%
CC(=O)NC1(C(F)(F)F)C(=O)Nc2c1c(=O)[nH]c(=O)n2CC(C)C (stereo not given),?,11.4%,1.9%,-9.5,-4.6,-0.1%
CN(C)/C=N/c1ncc(C(=O)c2ccccc2)s1,125.5%,149.4%,6.2%,66.4*,52.4*,1.5%
O=C(c1cnccn1)N1CCN(C/C=C/c2ccccc2)CC1,?,5.5%,-20.1%,-9.7,-3.1,-0.7%
CN(C)/C=N/c1ncc(C(=O)OC(C)(C)C)s1,132.0%,193.6%,·,69.0*,30.5*,1.0%
SMILES,Pf growth 96h,Pf growth 48h,NS1 function inh,Shiga toxin inh,CHX counter,SARS PLP yeast
O=C1Nc2ccc(Br)cc2C1(O)Cc1ccncc1 (stereo not given),41.7%,7.9%,3.9%,0.9,-3.3,3.2%
CCOC(=O)C1CCCN(C(=O)c2ccc3nc(-c4ccc(OC)c(OC)c4)c(-c4ccc(OC)c(OC)c4)nc3c2)C1 (stereo not given),35.6%,?,-8.8%,-1.7,-3.3,2.2%
O=C(Cn1nnc(-c2cccs2)n1)NCCc1ccccc1,?,17.0%,8.1%,28.5,20.0*,-2.8%
CN(C)c1ccc(S(=O)(=O)N2CCCCC2)cc1NC(=O)C1=NN(c2ccccc2)C(=O)CC1,5.86µM*,-18.8%,-6.0%,-11.6,-0.7,?
CS(=O)(=O)N(CC(=O)NCc1ccccn1)c1ccc2c(c1)OCCO2,4.15µM*,14.6%,-2.0%,-4.9,-2.0,3.5%
O=C(O)c1c(NC(=O)N2CCOCC2)sc2c1CCCC2,26.3%,15.7%[0.00184 µM],-0.6%,28.8,13.4*,-8.5%
O=C(CSc1n[nH]c(-c2ccncc2)n1)Nc1ccc(Cl)c(Cl)c1,0.5%,4.4%,-6.2%,24.1,-4.5,-2.2%
CCC(C)c1ccccc1NC(=S)NC(=O)c1ccco1 (stereo not given),-18.2%,?,-28.3%,-1.1,-3.3,3.5%
CC/C(=N\Nc1ccnc2cc(Cl)ccc12)c1ccc(O)cc1,1.31µM*,1.65µM*,-40.3%,17.6,-5.4,-8.1%
c1ccc(-c2[nH]c(-c3ccccc3)[n+](CC3CO3)c2-c2ccccc2)cc1 (stereo not given),10.4µM*,?,-19.9%,28.1,49.6*,-32.6%
CC(=O)N[C@H]1[C@H](Oc2ccc3c(c2)CCC2C3CC[C@]3(C)C(=O)CCC23)O[C@H](CO)[C@@H](O)[C@@H]1O (stereo not given in full),6.6%,8.5%,2.1%,-5.4,-0.9,1.4%
COc1ccc(CCNc2nc(-c3cccnc3)nc3ccccc23)cc1OC,?,14.7µM*,-12.4%,-1.6,7.4,-3.8%
COc1ccc(CNC(=O)C(=O)NCC2OCCCN2S(=O)(=O)c2cccs2)cc1 (stereo not given),0.3%,-13.5%,-3.8%,-8.9,-3.8,4.8%
Cc1ccc(C(=O)C[n+]2ccc3ccccc3c2)cc1,-26.8%,-35.2%,·,44.7,22.1*,-3.6%
CC12CCC(=O)N1C(C(=O)Nc1ccccc1N1CCOCC1)CS2 (stereo not given),-2.2%,-0.4%,7.3%,-4.0,-2.4,-4.3%
Cc1nc(C)c(-c2csc(Nc3ccc(C(=O)O)c(O)c3)n2)s1,?,-14.0%,12.4%,-4.9,5.7,13.3%
CCC(C)[C@H](NC(=O)NCc1ccco1)C(=O)OC (stereo not given in full),?,2.4%,-0.9%,6.2,10.3,0.8%
COc1ccc(-c2cn3cc(C)ccc3n2)cc1Br,-5.7%,159.5%,-8.8%,58.7*,40.2*,-31.9%
COC(=O)C(C)Oc1ccc(Cc2ncc(C(F)(F)F)cc2Cl)cc1 (stereo not given),-1.6%,3.8%,4.4%,-6.5,-1.1,-5.1%
Oc1ccc(/C=N/NC(=S)Nc2cccnc2)cc1,169.9%,155.7%,7.1%,81.5*,48.2*,-1.4%
O=C(Nn1cnc2ccccc2c1=O)c1ccc([N+](=O)[O-])cc1,48.7%,7.9%,·,-5.9,-0.8,-0.7%
Cc1c(NC(=O)c2ccco2)cccc1C(=O)NN1C(=O)c2ccccc2C1=O,14.7µM*,40.6%,·,19.5,-3.0,1.0%

# Screening results from PubChem BioAssay.
